{"source": "PubChem BioAssay (NCI)", "note": "Compounds without any hit were thinned out: in the full panel of roughly 83,000, 20% have a hit.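 Percent growth is the endpoint: 0 to 100 indicates growth inhibition (40 means 60% inhibition), 0 means no net growth, and negative values indicate cell death.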 Calls of active or inactive are those of the source. How the source made its calls: active means growth percent below 10; inactive means the rest."}
{"system": "MDA-MB-468 breast", "assay": "NCI-60 one-dose screen, 48 h (100 = growth as untreated, 0 = no growth, -100 = all killed)", "settings": "10 µM unless noted"}
{"smiles": "CCOC(=O)C1=C(CCl)NC(=O)NC1c1ccc2c(c1)OCO2", "note": "(configuration not stated)", "growth": "-1.1% (active)"}
{"smiles": "COC(=O)c1ccc(C(=Nc2ccc(N(C)C(=O)CN3CCN(C)CC3)cc2)c2c(O)[nH]c3ccc(C(=O)OC)cc23)cc1", "growth": "62.5% (inactive)"}
{"smiles": "CC(=O)c1ccc2c(c1)c1ccccc1n2C", "growth": "79.5% (inactive)"}
{"smiles": "COc1cc2ncnc(Nc3ccc(S(=O)(=O)Nc4cc(C)on4)cc3)c2cc1OCCCN1CCOCC1", "growth": "103% (inactive)"}
{"smiles": "COc1ccc(CN2CCC(N3CCCC3=O)c3cc(Cl)ccc32)cc1", "note": "(configuration not stated)", "growth": "114% (inactive)"}
{"smiles": "N#Cc1cc(-c2nc3ccccc3s2)c(=O)n(NS(=O)(=O)c2ccc(Cl)cc2)c1N", "growth": "99.6% (inactive)"}
{"smiles": "CC(=O)c1ccc(NS(=O)(=O)c2ccc([N+](=O)[O-])cc2)cc1", "growth": "98.9% (inactive)"}
{"smiles": "CC(C)(C)n1cc(-c2ccnc(NCCNS(=O)(=O)c3cccc(F)c3)c2)c(-c2ccccc2)n1", "growth": "62.8% (inactive)"}
{"smiles": "O=c1cc(-c2ccccc2)nc2cc(-c3ccco3)[nH]n12", "growth": "-1.48% (active)"}
{"smiles": "CCn1cc(C(=O)NN=C2CCCC2)c(=O)c2ccc(C)nc21", "growth": "91.8% (inactive)"}
{"smiles": "CC(=O)c1c(-c2ccc(OC(F)(F)F)cc2)nc2ccccn12", "growth": "94.7% (inactive)"}
{"smiles": "C=CCN(CC=C)C(=O)[C@H](CC)[C@@H]1CC[C@@H](C)[C@@H]([C@H](C)[C@@H](O)[C@@H](C)C(=O)[C@H](CC)C2O[C@]3(C=CC(=O)[C@]4(CC[C@@](C)([C@H]5CC[C@](O)(CC)[C@H](C)O5)O4)O3)[C@H](C)C[C@@H]2C)O1", "note": "(some centres not stated)", "growth": "-17.4% (active)"}
